Compound activity: PubChem, NMMLSC
Compounds with a hit are over-represented: about 1.2% of the library has one in this group of screens.
RGS16-Gao HTS = modulates binding between human RGS16 and Galphao; bead-based flow cytometry RGS16-Galphao binding, fluorescence; actives lie on both sides; binding response (% of control), % at 10 µM; 0.38% of 220,000 active;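 also: Galphao activated by GDP with aluminum fluoride before binding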
RGS7-Gao reg = modulates binding of RGS7 to human Galphao; P09471; Multiplexed bead flow cytometry; actives lie on both sides; binding response (% of control), % at 10 µM; 0.35% of 220,000 active; in the data active = binding response below about 49% or above about 150%; inconclusive = no clear call, values can overlap the other calls; inactive = in between;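 also: fluorescent Galphao held in activated GDP-AlF4 state binding bead-coupled RGS7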
Target sequence (P09471 whole entry, looked up): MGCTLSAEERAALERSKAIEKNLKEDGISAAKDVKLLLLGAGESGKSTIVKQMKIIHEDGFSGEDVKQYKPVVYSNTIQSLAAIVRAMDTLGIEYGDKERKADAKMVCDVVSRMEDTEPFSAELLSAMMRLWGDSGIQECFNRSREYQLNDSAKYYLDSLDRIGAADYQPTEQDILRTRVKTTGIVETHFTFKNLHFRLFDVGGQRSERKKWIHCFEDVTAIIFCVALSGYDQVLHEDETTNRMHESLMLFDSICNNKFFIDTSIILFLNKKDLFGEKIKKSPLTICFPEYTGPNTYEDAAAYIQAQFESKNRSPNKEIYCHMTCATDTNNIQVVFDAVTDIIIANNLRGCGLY
GSH bead fluor = compound fluoresces at 488/530 nm on GSH beads; GSH beads flow cytometry, compound fluorescence 488/530 nm; active compounds read high; fluorescence (KMESF) at 10 µM; 0.25% of 190,000 active; AID 1776; in the data active = fluorescence above about 89;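 also: glutathione beads carrying GST-tagged Bcl family fusion proteins plus one bare bead set; values are compound well signal with DMSO vehicle wells as background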
RGS4-Gao reg = human RGS4-Galphao interaction regulation; AID 1415; Multiplexed bead flow cytometry, RGS4-Galphao binding; actives lie on both sides; P09471; binding response (% of control), % at 10 µM; 0.33% of 220,000 active; in the data active = binding response below about 49% or above about 150%; inactive = in between;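 also: fluorescent Galphao activated with aluminum fluoride binding bead-coupled RGS4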
Avidin fluor = compound fluoresces at 488/530 nm on avidin beads | compound fluorescence 488/530 nm, flow cytometry; active compounds read high | fluorescence (KMESF) at 10 µM | 0.38% of 220,000 active | AID 1775; in the data active = fluorescence above about 47
RGS8-Gao reg = modulates binding of RGS8 to human Galphao. P09471. multiplexed bead flow cytometry; actives lie on both sides. response (percent of control binding), % at 10 µM. 0.34% of 220,000 active; in the data active = response below about 60% or above about 140%; inactive = in between;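 also: Galphao activated as the GDP aluminium fluoride complex binding bead-coupled RGS8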
RGS4-Gao HTS = modulates binding between human RGS4 and Galphao. shares compounds with RGS16-Gao HTS. multiplexed bead flow cytometry, RGS–Galpha-o binding. RGS4–Galpha-o binding response, % at 10 µM. 99% of 1,600 active. AID 1504;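 also: fluorescently labeled Galpha-o bound to GDP with aluminium fluoride binding biotinylated RGS beads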
Avidin counter = counter-screen: compounds disrupting biotin binding to avidin beads | shares compounds with RGS16-Gao HTS | streptavidin beads, fluorescein-biotin binding, flow cytometry | inhibition, % at 10 µM | 1,700 tested, under 10 active | AID 1783;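 active = inhibition above 50%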;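 also: median green fluorescence of gated singlet beads compared with DMSO control wells; 0% = DMSO wells and 100% = complete loss of bead fluorescence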
RGS8-Gao confirm = RGS8-Galphao interaction regulation, single point confirmation. shares compounds with RGS16-Gao HTS. bead-based flow cytometry RGS8-Galphao binding, fluorescence; actives lie on both sides. binding response (% of control), % at 10 µM. 3% of 1,700 active; in the data active = binding response below about 72% or above about 130%; inactive = in between;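 also: Galphao activated as GDP AlF4 complex before binding bead RGS8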
RGS7-Gao single = RGS7-Galphao interaction regulation, single point confirmation; bead-based flow cytometry RGS7-Galphao binding; actives lie on both sides; shares compounds with RGS16-Gao HTS; response (percent of control binding), % at 10 µM; AID 1837; 7.8% of 1,700 active; in the data active = response below about 75% or above about 130%; inactive = in between;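 also: fluorescent Galphao activated with GDP and aluminum fluoride binding bead-coupled RGS7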
RGS16-Gao conf = confirmation of regulators of human RGS16-Galphao interaction. bead-based flow cytometry, RGS16-Galphao binding; actives lie on both sides. shares compounds with RGS16-Gao HTS. response (% of control binding), % at 10 µM. AID 1838. 4% of 1,700 active; in the data active = response below about 74% or above about 130%; inactive = in between;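 also: Galphao activated as the GDP aluminium fluoride complex binding bead-coupled RGS16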
RGS4-Gao single = RGS4-Galphao interaction regulation, single point confirmation. shares compounds with RGS16-Gao HTS. RGS4-Galphao binding, multiplexed bead flow cytometry; actives lie on both sides. AID 1840. binding response (% of control), % at 10 µM. 4% of 1,700 active; in the data active = binding response below about 74% or above about 130%; inactive = in between
RGS19-Gao conf = confirmation of regulators of human RGS19-Galphao interaction; shares compounds with RGS16-Gao HTS; bead-based flow cytometry RGS19-Galphao binding; actives lie on both sides; response (percent of control binding), % at 10 µM; 5% of 1,700 active; in the data active = response below about 50% or above about 160%; inactive = in between;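 also: 100% = no compound control and 0% = blank background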
Target sequence (P09471 whole entry, looked up): as above
Target sequence (P49795 whole entry, looked up): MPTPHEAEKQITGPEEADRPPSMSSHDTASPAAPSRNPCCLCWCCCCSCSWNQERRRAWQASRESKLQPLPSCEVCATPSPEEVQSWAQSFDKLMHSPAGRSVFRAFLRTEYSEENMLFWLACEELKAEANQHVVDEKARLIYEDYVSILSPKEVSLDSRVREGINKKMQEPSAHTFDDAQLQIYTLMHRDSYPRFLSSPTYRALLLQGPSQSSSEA
* = called active by the depositor; ? = inconclusive; · = no result shown; [ ] = remark or other dose. Unless noted, no rule for the calls is given here.

SMILES	RGS16-Gao HTS	RGS7-Gao reg	GSH bead fluor	RGS4-Gao reg	Avidin fluor	RGS8-Gao reg	RGS4-Gao HTS	Avidin counter	RGS8-Gao confirm	RGS7-Gao single	RGS16-Gao conf	RGS4-Gao single	RGS19-Gao conf
COc1ccc(NC(=O)CSc2nc(-c3ccc(C)cc3)cc(C(F)(F)F)c2C#N)cc1	95.5	98.8	8	92.6	29	93.5	·	·	·	·	·	·	·
Cc1ccc(NC(=O)COC(=O)/C=C/c2cccs2)c(C)c1	108.7	103.3	7	100.9	13	103.3	·	·	·	·	·	·	·
O=C(CNCCN1CCOCC1)Nc1ccccc1Sc1ccccc1	227.3*[activator]	120.5	5	109.9	13	132.2	109.9*	0.3	99.4	88.0	99.3	93.9	78.3
CCC(=O)N1CCc2cc(Br)cc(S(=O)(=O)NCc3ccco3)c21	104.3	98.1	23	102.0	10	101.0	·	·	·	·	·	·	·
COc1ccc(N/C=C/C(=O)c2ccc(Cl)cc2)cc1	60.8	125.4	10	127.9	11	60.0*	127.9*	-0.8	99.3	102.0	104.5	102.2	100.2
CC1(C)COC2(OC1)C(=O)N(CN1CCOCC1)c1ccccc12	127.7	251.9*[activator]	22	128.0	124*	105.8	128.0*	-0.1	98.7	96.2	99.2	101.1	90.0
Cc1ccc(C)c(C(=O)CN2Cc3ccccc3C2=O)c1	100.5	?	·	102.5	8	100.2	·	·	·	·	·	·	·
C#CCn1c(=NC(=O)c2cc(-c3cccs3)nc3ccccc23)sc2cc(S(N)(=O)=O)ccc21	84.0	34.1*	5	79.7	0	47.3*	79.7*	-0.6	96.5	91.4	97.7	94.3	89.8
Cc1cc(NC(=O)CSc2ccc3ccccc3c2)no1	·	·	29	·	·	·	·	-1.2	98.9	98.4	96.2	96.9	104.5
COc1ccc2c(c1)CCc1sc(NC(=O)c3ccco3)nc1-2	100.7	99.0	20	102.3	8	100.2	·	·	·	·	·	·	·
CC(C)n1nc(C(=O)OCC(=O)c2c[nH]c3ccccc23)c2ccccc2c1=O	·	·	41	·	·	·	·	0.5	91.2	80.6	84.1	87.1	60.6
Cc1ccc(/C=C/C(=O)CCC(=O)O)cc1	103.8	98.0	14	100.3	8	101.2	·	·	·	·	·	·	·
CC1CC2=C(C(=O)O1)C(C)Nc1ccccc1N2 (stereo unspecified)	21.8*	86.7	15	86.3	8	85.0	86.3*	-1.3	102.4	98.6	101.7	100.7	83.2
COCCN1C(=O)c2ccccc2C(C(=O)NCCCN2CCCC2)C1c1c[nH]c2ccccc12 (stereo unspecified)	32.4	33.5*	21	38.4*	15	41.6*	·	1.0	104.6	94.3	100.7	98.7	92.9
O=[N+]([O-])c1cc2c(cc1/C=N/n1c(-c3ccccc3)n[nH]c1=S)OCO2	102.1	105.6	47	101.5	8	97.4	·	·	·	·	·	·	·
S=C(Nc1ccccc1Cl)N1CCN(Cc2ccccc2)CC1	113.5	109.8	12	108.7	6	107.2	·	·	·	·	·	·	·
CC(C)N1CCN(Cc2cccn2-c2nccs2)CC1CCO (stereo unspecified)	105.6	191.6*[activator]	11	115.0	56*	101.5	115.0*	2.4	101.6	100.8	105.8	99.5	113.5
O=C(COc1ccccc1C(=O)N/N=C\c1ccc(O)c(O)c1)N/N=C/c1ccc(O)c(O)c1	15.9*	13.6*	4	17.0*	4	36.7*	·	-3.8	60.5*	21.1*	60.4*	54.0*	53.4
COc1ccc(Cl)cc1NC(=O)C1COc2ccccc2O1 (stereo unspecified)	102.7	103.5	12	102.2	9	100.4	·	·	·	·	·	·	·
CC(CCC(=O)O)C1CC[C@@]2(C)C3C(=O)CC4C(C)(C)C(O)CC[C@]4(C)C3C(=O)C[C@]12C (stereo partly specified)	99.7	?	·	88.8	5	56.8*	88.8*	-0.9	100.0	96.7	100.3	98.7	90.2
CC(C)N1CCC(N2CCN(Cc3ccc(C#CC(C)(C)O)s3)CC2CCO)CC1 (stereo unspecified)	98.2	274.6*[activator]	18	141.8	134*	84.5	141.8*	2.7	99.8	102.8	99.4	99.8	97.5
O=C1C(=Cc2ccc(Br)o2)C(=O)c2ccccc21	8.3*	1.6*	8	53.4	-6	32.1*	53.4*	·	·	·	·	·	·
COc1ccc(C(=O)NC2(C(F)(F)F)C(=O)Nc3c2c(=O)[nH]c(=O)n3CCc2ccc(OC)c(OC)c2)cc1 (stereo unspecified)	98.0	98.6	11	100.1	36	99.7	·	·	·	·	·	·	·
Cn1cccc1/C=C1\SC(=S)N(NC(=O)c2ccccc2O)C1=O	91.2	?	·	99.4	9	100.7	·	·	·	·	·	·	·
O=C(N/N=C/c1cc([N+](=O)[O-])ccc1O)c1cc(-c2ccccc2)nc2ccccc12	33.9	42.5*	11	54.2	2	67.4	54.2*	-0.4	98.9	97.3	97.8	100.9	92.0
SMILES	RGS16-Gao HTS	RGS7-Gao reg	GSH bead fluor	RGS4-Gao reg	Avidin fluor	RGS8-Gao reg	RGS4-Gao HTS	Avidin counter	RGS8-Gao confirm	RGS7-Gao single	RGS16-Gao conf	RGS4-Gao single	RGS19-Gao conf
CCOC(=O)c1sc(Nc2nc3cc4c(cc3s2)OCO4)cc1C	938.1*[activator]	665.6*[activator]	102*	582.7*[activator]	417*	170.8*[activator]	·	1.8	92.1	69.3*	79.8	79.9	48.0*
Cc1cc(C)nc(NNC(=O)NC2CCCCC2)n1	-20.2*	-8.8*	14	-11.3*	-2	2.4*	·	-0.1	113.1	118.6	119.0	112.4	107.2
Cc1c(NC(=O)CSc2n[nH]c(=O)n2-c2ccccc2)c(=O)n(-c2ccccc2)n1C	108.4	109.3	17	106.1	9	104.2	·	·	·	·	·	·	·
CCNC(=O)C(Sc1ccccc1)c1ccccc1 (stereo unspecified)	252.5*[activator]	104.9	21	105.8	21	130.2	105.8*	-0.1	100.8	105.4	99.0	101.3	91.8
CCCn1c(CNc2ccc(Br)cc2)nc2ccccc21	103.3	96.1	25	98.3	6	98.0	·	·	·	·	·	·	·
Cc1ccc(N2CCN(CCc3nc4cc(NS(C)(=O)=O)ccc4n3C)CC2)cc1	278.2	120.3	64	120.0	9	147.1*[activator]	120.0*	-0.2	105.5	100.8	109.1	103.5	98.2
COC(=O)c1ccc(Cn2nc([N+](=O)[O-])c(Br)c2C)cc1	103.8	?	·	95.7	7	99.6	·	·	·	·	·	·	·
